According to PubChem BioAssay (NCI):
Compounds without any hit were thinned out: in the full panel of roughly 83,000, 20% have a hit.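 Results are percent growth after 48 hours of single-concentration exposure. 100 means growth as in untreated cells, lower positive values show inhibition; negative values down to -100 show cell death.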 Active and inactive are the calls of the source. Rule for the calls: active = growth percent below 10; inactive = the rest.

How the values were obtained:
Experiment in all cases: NCI-60 one-dose screen, 48 h (100 = growth as untreated, 0 = no growth, -100 = all killed)
Conditions in all cases: 10 µM unless noted
[1] = tested on: NCI-H23 lung
[2] = tested on: NCI-H226 lung
[3] = tested on: NCI-H322M lung
[4] = tested on: HOP-62 NSCLC
[5] = tested on: NCI-H460 lung
[6] = tested on: HOP-92 NSCLC
[7] = tested on: NCI-H522 lung
[8] = tested on: A549/ATCC NSCLC
[9] = tested on: 786-0 renal
[10] = tested on: COLO 205 colon

Measured: growth

C=CC(=O)Nc1ccc2ncnc(Nc3cccc(NS(=O)(=O)CCC)c3Cl)c2c1
inactive: [1] 68.9% | [2] 46.7% | [3] 15.8% | [4] 67.3% | [5] 68.6% | [6] 35.1% | [7] 17.8% | [8] 50.8% | [9] 42.4% | [10] 12%

N=C(N)c1ccc(-c2ccc(-c3ccccc3)s2)nc1
active: [10] -6.33%
inactive: [1] 94.1% | [2] 92.8% | [3] 80.4% | [4] 88.8% | [5] 23.1% | [6] 70.2% | [7] 83.9% | [8] 83.8% | [9] 91.3%

CN(C)CCCN(CCC1CCCCC1)CCC1CCCCC1
active: [5] -2.63% | [10] -54.4%
inactive: [1] 66.4% | [2] 94.8% | [3] 80.1% | [4] 64.3% | [6] 28.8% | [7] 48.8% | [8] 52.5% | [9] 56.2%

COc1nc2ccccc2cc1/C=[N+](\[O-])c1ccccc1
inactive: [1] 75.4% | [2] 69.5% | [3] 86.5% | [4] 80.4% | [5] 99.6% | [6] 64.4% | [7] 82.7% | [8] 94.8% | [9] 102% | [10] 108%

NCCNc1ccc([N+](=O)[O-])cc1
inactive: [1] 112% | [2] 99.5% | [3] 112% | [4] 104% | [5] 111% | [6] 98.9% | [7] 94.9% | [8] 108% | [9] 99.5% | [10] 120%

CC1=NC(=S)NC(c2ccccc2)/C1=C1/CC(c2ccccc2O)NN1 (stereo not given)
inactive: [1] 92.5% | [2] 97% | [3] 101% | [4] 92.7% | [5] 104% | [6] 84.5% | [7] 96.3% | [8] 100% | [9] 100% | [10] 105%

O=C1C(c2c(O)[nH]c3ncccc23)=Nc2ccccc21
inactive: [1] 76% | [2] 89% | [3] 79.7% | [4] 86.8% | [5] 47.7% | [6] 96.9% | [7] 76.3% | [8] 82.4% | [9] 84.1% | [10] 82.8%

COc1ccc(Nc2nccc(Nc3ccc4[nH]ncc4c3)n2)cc1
inactive: [1] 40.3% | [2] 28.1% | [3] 63.2% | [4] 49% | [5] 24.9% | [7] 19.1% | [8] 24% | [9] 43.5% | [10] 26.4%
active: [6] -1.08%

CS(=O)(=O)c1ccc(/C(=N/NC(N)=S)c2ccc(F)cc2)cc1
inactive: [1] 97.9% | [2] 107% | [3] 104% | [4] 105% | [5] 102% | [6] 112% | [7] 99.6% | [8] 108% | [9] 102% | [10] 116%

CCCn1cnc2c(c1=N)C(c1ccc(Cl)cc1)c1sc3c(F)cccc3c1O2 (stereo not given)
inactive: [1] 81.8% | [2] 85.5% | [3] 75.6% | [4] 96.9% | [5] 66.2% | [6] 79.3% | [7] 69.7% | [8] 76% | [9] 69.3%
active: [10] -67.9%

COc1ccc(S(=O)(=O)N(C)c2oc(-c3ccc(Cl)cc3)nc2C#N)cc1
inactive: [1] 79.7% | [2] 94.9% | [3] 98.2% | [4] 82.7% | [5] 95.9% | [6] 77.2% | [7] 83% | [8] 87.3% | [9] 98.2% | [10] 97.9%

Cc1ccccc1NC(=O)c1sc2nc3c(cc2c1N)CCCC3
inactive: [1] 47.2% | [2] 63.4% | [3] 51.1% | [4] 27.4% | [5] 11% | [6] 17.3% | [7] 11.1% | [8] 34.3% | [9] 33.7% | [10] 15.5%

COc1ccc(NC(=O)CSc2oc(-c3ccccc3)nc2S(=O)(=O)c2ccc(Cl)cc2)c(OC)c1
inactive: [1] 73% | [3] 83% | [4] 51% | [5] 44.7% | [6] 39.6% | [7] 41.4% | [8] 49.2% | [9] 35.7% | [10] 82.4%
active: [2] 1.45%

CN1C(=O)N(C)C2C1NN=c1s/c(=C\c3ccc(F)cc3)c(=O)n12 (stereo not given)
inactive: [1] 50.8% | [2] 62.9% | [3] 53.6% | [4] 46.7% | [5] 13% | [6] 47% | [8] 24.8% | [9] 40.7% | [10] 12.5%
active: [7] 2.08%

CCOC(=O)C1=C(c2ccccc2)N=C2SC=C(c3cccc([N+](=O)[O-])c3)N2C1c1ccc(O)cc1 (stereo not given)
inactive: [1] 96.5% | [2] 96.8% | [3] 96.3% | [4] 98.6% | [5] 101% | [6] 90.1% | [7] 93.8% | [8] 100% | [9] 96.5% | [10] 116%

COc1ccc(-c2cc(-c3ccc(Cl)cc3)c(C#N)c(=O)n2CCCCC(=O)NO)cc1
inactive: [1] 84.9% | [2] 77.2% | [3] 77.3% | [4] 66.5% | [5] 99.1% | [6] 87.2% | [7] 58.8% | [8] 82.7% | [9] 80.2% | [10] 86.3%

COc1cccc2cc(N(C)c3ncnc4ccccc34)ccc12
inactive: [1] 15.5% | [2] 46.2% | [3] 48% | [4] 23.3% | [6] 28.1% | [8] 13.5% | [9] 29.5%
active: [5] 4.58% | [7] -9.69% | [10] -13.8%

O=C1NCCN1/N=C/c1c(Cl)n(Cc2ccc(Cl)cc2)c2ccccc12
inactive: [1] 98.2% | [2] 64.8% | [3] 110% | [4] 136% | [5] 41.4% | [6] 62.8% | [7] 93.9% | [8] 70% | [9] 96.5% | [10] 75.2%

O=C(O)/C=C/c1cn(-c2ccccc2)nc1-c1ccc(F)cc1
inactive: [1] 96.2% | [2] 95.1% | [3] 87% | [4] 81.7% | [5] 101% | [6] 84.3% | [7] 98.2% | [8] 82.2% | [9] 96.1% | [10] 104%

COc1cc(C2CC(c3cccc(Nc4ccncc4)c3)=Nc3c(N)ncnc3N2)cc(OC)c1OC (stereo not given)
inactive: [1] 95.5% | [2] 89% | [3] 92.2% | [4] 86.7% | [5] 95.9% | [6] 76% | [7] 82.1% | [8] 84% | [9] 95.9% | [10] 96.6%

COc1ccc(C2=C/C(=C\c3ccccc3O)C(=O)N2Cc2ccccc2)cc1
inactive: [1] 85.9% | [2] 94.9% | [3] 77.8% | [4] 89.7% | [5] 90% | [6] 64.6% | [7] 51.3% | [8] 74% | [9] 90% | [10] 102%
